Assay results taken from PubChem BioAssay.

assay: yeast transport mutant growth inhibition pilot in 384-well plates, post-Golgi transport modulator project (AID 636); conditions: absorbance 615 nm, about 18 h, active compounds read high; in the data active means inhibition above about 31%; inactive means the rest

inhibition, inactive:
CCOc1ccc(N(CC(=O)Nc2ccc(C)c(C)c2)S(=O)(=O)c2c(C)noc2C)cc1 -0.13%, CCCn1c(OC)nc2c1c(=O)n(C)c(=O)n2C -2.53%, COc1cc2[nH]c(=O)n(CCCCCC(=O)N3CCN(c4ccccn4)CC3)c(=O)c2cc1OC -5.95%, CCOc1ccc(N(CC(=O)NC2CCCCC2)S(=O)(=O)c2c(C)noc2C)cc1 -2.31%, O=C(c1ccco1)N1CCN(C(=O)c2sccc2-c2ccccc2)CC1 2.3%, CCSC1=C(C#N)C(c2ccccc2OC)CC(=O)N1 (centres undefined) -1.73%, CCOC(=O)Cn1nc(-c2ccc(Cl)cc2)cc1N -7.95%, CC(C(=O)N1CC2(C)CC1CC(C)(C)C2)N1C(=O)c2ccccc2C1=O (centres undefined) -7.07%, COc1cccc(N(C(C)=O)c2nc(C)cc(C)c2C#N)c1 -7.26%, COc1cccc(NC(=O)c2ccco2)c1 -3.38%, Cc1ccc(Cn2c(CN3CCOCC3)nc3c2c(=O)n(C)c(=O)n3C)cc1 -5.14%, CCOc1ccc(NC(=O)CSc2nccn2C)cc1 -4.34%, Cc1nc2ccc(Br)cn2c1NC(C)(C)C -6.58%, COc1ccccc1C(=O)NCCc1nc2ccccc2n1C -6.76%, Cn1ccnc1SCC(=O)Nc1ccc2ccccc2c1 -4.38%, c1nc(NCC2(N3CCOCC3)CCCCC2)c2ccsc2n1 -5.27%, Cc1noc(C(=O)Nc2ccc3c(c2)OCO3)c1Cl -4.13%, Cc1ccc(S(=O)(=O)N2CCOCC2)cc1C(=O)Nc1nc(-c2cccnc2)cs1 0%, Cc1cccc(C)c1OCc1nnc(SCC(=O)Nc2ccccc2F)o1 -5.2%, CCN(CC)CCCN1C(=O)C(O)=C(C(=O)c2ccco2)C1c1ccc(C)o1 (centres undefined) -6.89%, Cc1ccc(S(=O)(=O)C(C#N)c2nc3ccccc3nc2N2CCCCC2)cc1 (centres undefined) -6.13%, C(/CCc1ccccc1)=N\n1cnnc1 -5.07%, CCOCCCNC(=O)C(c1ccccc1)N(Cc1ccc2c(c1)OCO2)C(=O)CNC(C)=O (centres undefined) -6.3%, COc1ccccc1N1CCN(c2cc(=O)n(Cc3ccc(F)cc3)c(=O)[nH]2)CC1 0%, CNC(=O)C1C2C=CC3(O2)C1C(=O)N(C1CC1)C3C(=O)NCc1ccc(OC)cc1 (centres undefined) -8.49%, CCCSc1nc2c(cnn2-c2ccc(C)cc2)c(=O)[nH]1 -2%, Nn1c(Cc2ccccc2F)nnc1SCC(=O)N1CC(=O)Nc2ccccc21 -2.86%, CCc1ccc(N2CC(C(=O)OCC(=O)NC3CCS(=O)(=O)C3)CC2=O)cc1 (centres undefined) 3.12%, Cc1ccccc1Cn1ccc(NC(=O)c2onc(C)c2Cl)n1 -4%, O=C(CSc1ccc2nnc(-c3ccccc3)n2n1)N1CCN(c2ccccc2)CC1 -0.13%, CC(C)C(NC(=O)c1ccc(S(=O)(=O)N2CCOCC2)cc1)c1nc2ccccc2[nH]1 (centres undefined) 1.95%, Cc1ccc(SCC(=O)NCCN2C(=O)CSC2=O)c(C)c1 0.52%, N#Cc1c2n(c(=O)[nH]c1=O)CCCCC2 -2.6%, CCN(C1CCCCC1)S(=O)(=O)c1ccc(S(=O)(=O)N2CCN(CCC#N)CC2)cc1 -1.28%, COc1cccc2c(=O)c3c(cnn3C)n(C)c12 -1.97%, Cc1nnc(N2C(=O)C(O)=C(C(=O)c3ccco3)C2c2ccc(F)cc2)s1 (centres undefined) -3.46%, CC1(C)CC(=O)C(C=NCC2CCNCC2)=C(O)C1 1.04%, CCOC(=O)C(C)Sc1nnc(Cc2cc(=O)[nH]c(=O)[nH]2)n1-c1ccc(Cl)cc1 (centres undefined) 1.54%, O=C(CS(=O)(=O)Cc1ccccc1)Nc1nc2ccccc2s1 -0.13%
